Laboratory results reported in PubChem BioAssay (NCI).
This is part of a sample that, as a whole, favours compounds with a hit. Of some 79,000 tested, about 15% had one in any assay. Calls of active or inactive are those of the source. Rule as the data show it: active = growth inhibition above about 70%; inactive = the rest.

Experiments:
[1] = NCI Yeast Anticancer Drug Screen. Data for the rad52 strain (AID 147);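 also: 0% = growth of vehicle-treated control cultures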; details: S. cerevisiae rad52 mutant growth inhibition, active compounds read high
Outline: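 Compounds are applied to a genetically defined yeast strain lacking normal DNA damage repair, and inhibition of growth is expressed relative to cultures given vehicle only.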

[2] = NCI Yeast Anticancer Drug Screen. Data for the wt1 strain (AID 149);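 also: 0% = growth of vehicle-treated wt1 cultures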; details: S. cerevisiae wt1 strain (SPY 50644) growth inhibition, active compounds read high
Outline: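 Growth inhibition read against vehicle controls after compound exposure of the wt1 yeast strain.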

[3] = NCI Yeast Anticancer Drug Screen. Data for the rad50EPP+ strain (AID 151);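 also: 0% = growth of vehicle-treated control cultures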; details: S. cerevisiae rad50 mutant strain, active compounds read high
Outline: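 Compounds were applied to the rad50EPP+ yeast strain, which bears a defined DNA repair alteration, and growth inhibition was determined relative to vehicle-treated cultures.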

[4] = NCI Yeast Anticancer Drug Screen. Data for the rad50 strain (AID 155);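 also: 0% = growth of vehicle-only cultures of the same strain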; details: S. cerevisiae rad50 strain growth inhibition, active compounds read high
Outline: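 Readout: growth inhibition relative to vehicle-treated cultures. Compound exposure was carried out in a genetically defined yeast strain deficient in DNA damage repair.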

[5] = NCI Yeast Anticancer Drug Screen. Data for the mec2-1 strain (AID 157); details: S. cerevisiae mec2-1 strain, active compounds read high
Outline: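 Strain: mec2-1 (DNA repair/cell cycle alteration). Compound exposure, then growth measured; inhibition expressed relative to vehicle.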

[6] = NCI Yeast Anticancer Drug Screen. Data for the rad14 strain (AID 159);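 also: 0% = growth of vehicle-treated control cultures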; details: S. cerevisiae rad14 strain growth inhibition, active compounds read high
Outline: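 Growth inhibition vs vehicle controls; genetically altered yeast strain (DNA damage repair defect) treated with test compounds.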

[7] = NCI Yeast Anticancer Drug Screen. Data for the sgs1 mgt1 strain (AID 161);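 also: 0% = growth of cultures given vehicle only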; details: S. cerevisiae sgs1 mgt1 strain, active compounds read high
Outline: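 Genetically altered yeast, compound exposure, growth inhibition relative to vehicle.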

[8] = NCI Yeast Anticancer Drug Screen. Data for the CLN2oe strain (AID 163);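 also: 0% = growth of vehicle-only control cultures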; details: S. cerevisiae CLN2oe strain, active compounds read high
Outline: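 Growth of a genetically modified yeast strain is measured after compound exposure and compared with cultures given vehicle alone.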

[9] = NCI Yeast Anticancer Drug Screen. Data for the cln2 rad14 strain (AID 165);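 also: 0% = growth equal to vehicle treated cultures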; details: S. cerevisiae cln2 rad14 strain, active compounds read high
Outline: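 Compounds are applied to the cln2 rad14 yeast strain, and growth is then compared with that of vehicle-treated cultures to give inhibition.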

[10] = NCI Yeast Anticancer Drug Screen. Data for the bub3 strain (AID 167); details: S. cerevisiae bub3 mutant strain, active compounds read high
Outline: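 Readout: yeast growth inhibition, expressed relative to vehicle-only wells. The test organism is a mutant strain from a panel with lesions in DNA repair or checkpoint genes.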

[11] = NCI Yeast Anticancer Drug Screen. Data for the mlh1 strain (AID 171);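 also: 0% = growth of vehicle-treated control cultures of the same strain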; details: S. cerevisiae mlh1 strain growth inhibition, active compounds read high
Outline: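 Growth of the mutant yeast strain after compound exposure, expressed as inhibition relative to vehicle-only controls.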

[12] = NCI Yeast Anticancer Drug Screen. Data for the sgs1 strain (AID 173);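 also: 0% = growth of vehicle-only control cultures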; details: S. cerevisiae sgs1 mutant, active compounds read high
Outline: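 Growth of a yeast strain bearing a defined genetic alteration is measured after compound treatment. Inhibition is expressed relative to vehicle-only controls.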

[13] = NCI Yeast Anticancer Drug Screen. Data for the mlh1 rad18 strain (AID 175); details: S. cerevisiae mlh1 rad18 strain growth inhibition, active compounds read high
Outline: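 Read-out is yeast growth inhibition, calculated against vehicle-only controls. The compound was applied to a strain engineered with DNA damage repair alterations.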

[14] = NCI Yeast Anticancer Drug Screen. Data for the rad18 strain (AID 177); details: S. cerevisiae rad18 mutant growth inhibition, active compounds read high
Outline: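 Growth of the mutant yeast strain after compound exposure, normalised to vehicle-only cultures.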

[15] = at 5.0 µM (retest, dose inferred, filed as 0.5)
[16] = at 50.0 µM (retest, dose inferred, filed as 5.0)

Measured: growth inhibition

CCC(=O)N(c1ccccc1)C(C)CN1CCC(O)(c2cccc(C(F)(F)F)c2)CC1 (stereo not drawn)
inactive: [1]; at 1.2 µM 0% | [1]; at 3.7 µM 4% | [1]; at 11.0 µM 13% | [1]; at 33.0 µM 27% | [2]; at 1.2 µM 2% | [2]; at 3.7 µM 6% | [2]; at 11.0 µM 11% | [2]; at 33.0 µM 22% | [2]; at 100.0 µM 46% | [3]; at 1.2 µM -3% | [3]; at 3.7 µM -3% | [3]; at 11.0 µM -1% | [3]; at 33.0 µM -2% | [3]; at 100.0 µM -1% | [4]; at 1.2 µM -2% | [4]; at 3.7 µM -7% | [4]; [15] 21% | [4]; at 11.0 µM 3% | [4]; at 33.0 µM 26% | [4]; [16] 4% | [4]; at 50.0 µM 62.3% | [5]; at 1.2 µM 0% | [5]; at 3.7 µM 7% | [5]; [15] -2% | [5]; at 11.0 µM 17% | [5]; at 33.0 µM 23% | [5]; [16] 10% | [5]; at 50.0 µM 10.2% | [5]; at 100.0 µM 57% | [6]; at 1.2 µM 6% | [6]; at 3.7 µM 18% | [6]; at 11.0 µM 48% | [6]; at 33.0 µM 68% | [7]; [15] -4% | [7]; [16] 41% | [7]; at 50.0 µM 68.2% | [8]; at 1.2 µM 2% | [8]; at 3.7 µM 1% | [8]; at 11.0 µM 13% | [8]; at 33.0 µM 41% | [9]; [15] 7% | [9]; [16] 43% | [9]; at 50.0 µM 18.6% | [10]; at 1.2 µM 1% | [10]; at 3.7 µM 3% | [10]; [15] 4% | [10]; at 11.0 µM 17% | [10]; at 33.0 µM 49% | [10]; [16] 51% | [10]; at 50.0 µM 65.2% | [11]; at 1.2 µM 2% | [11]; at 3.7 µM 6% | [11]; at 11.0 µM 17% | [11]; at 33.0 µM 44% | [12]; at 1.2 µM 2% | [12]; at 3.7 µM 10% | [12]; at 11.0 µM 20% | [12]; at 33.0 µM 60% | [13]; [15] -3% | [13]; [16] 37% | [13]; at 50.0 µM 38.9% | [14]; at 1.2 µM 3% | [14]; at 3.7 µM 9% | [14]; at 11.0 µM 25% | [14]; at 33.0 µM 31% | [14]; at 100.0 µM 69%
active: [1]; at 100.0 µM 83% | [4]; at 100.0 µM 76% | [6]; at 100.0 µM 97% | [8]; at 100.0 µM 73% | [10]; at 100.0 µM 89% | [11]; at 100.0 µM 91% | [12]; at 100.0 µM 94%
